Experimental data as given in PubChem BioAssay.
The source made the active and inactive calls.

Legend:
[1] = small molecules captured by biotinylated probe aFSTL3 – biochemical, small-molecule microarray, fluorescence 635/667, stem cell growth factor project, primary screen (AID 1064); conditions: higher = more signal;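 also: measures binding of the biotinylated anti-FSTL3 antibody to printed compounds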
[2] = binders from COS7 lysate, DM2A8 probe, primary screen, torsin A project, cell lysate, small-molecule microarray, fluorescence 635/667 (AID 1065); conditions: higher = more signal, COS7 lysate expressing mutant human TOR1A
[3] = small molecules captured by biotinylated probe aFGF2 – biochemical, small-molecule microarray, fluorescence 635/667, stem cell growth factor project, primary screen (AID 1067); conditions: higher = more signal;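 also: measures binding of biotinylated aFGF2 protein to printed compounds on slides; z-score merges feature fluorescence and signal-to-noise across triplicate slides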
[4] = small molecules captured by biotinylated probe aFGF10 – biochemical, small-molecule microarray, fluorescence 635/667, stem cell growth factor project, primary screen (AID 1071); conditions: higher = more signal;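 also: score merges 667 nm spot intensity and signal to noise from triplicate slides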
[5] = biological target: Neurogenic locus notch homolog protein 2 (Homo sapiens) (UniProt Q04721); test: small molecules binding Notch2 protein – biochemical, small-molecule microarray, 635 nm fluorescence, stem cell growth factors, primary screen (AID 1073); conditions: higher = more signal
[6] = biological target: Pro-neuregulin-1, membrane-bound isoform (Homo sapiens) (UniProt Q02297); test: small molecules binding neuregulin-1 protein – biochemical, small-molecule microarray, fluorescence 635/667, psychiatric disease protein project, primary screen (AID 1075); conditions: NRG1 binding, 635 nm fluorescence, higher = more signal;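 also: score combines 667 nm spot fluorescence with signal to noise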
[7] = tested on: Neuregulin-1 EGF-like domain; test: small molecules binding NRG1 EGF domain – biochemical, small-molecule microarray, 635 nm fluorescence, primary screen (AID 1081); conditions: higher = more signal;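 also: binding of the protein to compounds printed on small-molecule microarray slides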
[8] = FRG1 expression reporter modulators in myotubes – cell-based, C2C12 myotubes, firefly/Renilla luciferase, luminescence, FRG1 inhibition for FSHD, primary screen (AID 1084); conditions: FRG1 promoter luciferase, higher = more signal, called active from +8 up or from −8 down
[9] = small molecules captured by biotinylated probe aFST – biochemical, small-molecule microarray, fluorescence 635/667, stem cell growth factor project, primary screen (AID 1086); conditions: higher = more signal;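 also: score merges 667 nm fluorescence with signal-to-noise of each printed compound spot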
[10] = binders of probe aHhip on microarray, primary screen, stem cell growth factor project, biochemical, small-molecule microarray, fluorescence 635/667 (AID 1087); conditions: higher = more signal;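 also: score merges spot fluorescence at 667nm with spot signal to noise ratio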
[11] = tested on: PRMT1 (protein arginine N-methyltransferase 1); test: small molecules binding arginine methyltransferase PRMT1 – biochemical, small-molecule microarray, 635 nm fluorescence, primary screen (AID 1088); conditions: higher = more signal;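 also: binding of Prmt1 protein to compounds spotted on small-molecule microarray slides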
[12] = growth effects on S. cerevisiae YJM789 – YJM789 clinical isolate, OD600, 24 h, basal, primary screen (AID 1089); conditions: higher = more signal, called active from +8 up or from −8 down;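 also: growth of clinical yeast isolate S. cerevisiae YJM 789 seeded 1000 cells per well; test concentration not given here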
[13] = S. pombe growth modifiers, basal conditions – strain 972, OD600, 24 h, no modulator, primary screen (AID 1090);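 also: basal condition with compound alone and no growth modifier present; test concentration not given here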; conditions: S. pombe 972 growth, higher = more signal, called active from +8 up or from −8 down
[14] = budding yeast growth modifiers under rapamycin – strain BY4716, OD600, 96 h, primary screen (AID 1091); also: test concentration not given here; conditions: S. cerevisiae BY4716 + rapamycin, higher = more signal, called active from +8 up or from −8 down
[15] = biological target: Torsin-1A-interacting protein 2 (Homo sapiens) (UniProt Q8NFQ8); test: small molecules binding lysate-expressed LULL1 – cell lysate, human LULL1 lysate, 635/667 nm fluorescence, primary screen (AID 1092); conditions: small-molecule microarray, hLULL1 lysate binding, 635 nm fluorescence; higher = more signal;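 also: probe is lysate of COS7 cells overexpressing human LULL1; score merges per-feature 667 nm fluorescence with signal-to-noise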
[16] = optical density change of DRC41 E. coli – strain DRC41, OD650, 24 h, E. coli filamentation project, primary screen (AID 1093);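 also: MC1000 strain lacking acrAB efflux and sulA so SOS filamentation is blocked; test concentration not given here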; conditions: E. coli DRC41 growth, higher = more signal, called active from +8 up or from −8 down
[17] = probe aLefty2 binding to arrayed compounds – biochemical, biotinylated probe, 635/667 nm fluorescence, primary screen (AID 1094); conditions: small-molecule microarray, higher = more signal;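 also: score merges spot fluorescence near 667 nm with spot signal-to-noise ratio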
[18] = tested on: Noggin (protein binding on small-molecule microarray); test: small molecules binding Noggin protein – biochemical, 635/667 nm fluorescence, primary screen (AID 1095); conditions: 635 nm fluorescence, higher = more signal;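 also: score merges 667 nm feature fluorescence with signal to noise over triplicate slides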
[19] = biological target: Neurogenic locus notch homolog protein 3 (Homo sapiens) (UniProt Q9UM47); test: small molecules binding NOTCH3 protein – biochemical, 635/667 nm fluorescence, primary screen (AID 1096); conditions: small-molecule microarray, 635 nm fluorescence, higher = more signal
[20] = probe aEGFR binding to arrayed compounds – biochemical, biotinylated probe, 635/667 nm fluorescence, primary screen (AID 1097); conditions: small-molecule microarray, higher = more signal;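 also: probe is a biotinylated anti-EGFR antibody binding compounds printed on slides; score combines fluorescence near 667 nm and signal to noise of each spot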

Sequence of Pro-neuregulin-1, membrane-bound isoform (Homo sapiens) (Q02297 whole entry, looked up, the tested form may be a part, canonical isoform): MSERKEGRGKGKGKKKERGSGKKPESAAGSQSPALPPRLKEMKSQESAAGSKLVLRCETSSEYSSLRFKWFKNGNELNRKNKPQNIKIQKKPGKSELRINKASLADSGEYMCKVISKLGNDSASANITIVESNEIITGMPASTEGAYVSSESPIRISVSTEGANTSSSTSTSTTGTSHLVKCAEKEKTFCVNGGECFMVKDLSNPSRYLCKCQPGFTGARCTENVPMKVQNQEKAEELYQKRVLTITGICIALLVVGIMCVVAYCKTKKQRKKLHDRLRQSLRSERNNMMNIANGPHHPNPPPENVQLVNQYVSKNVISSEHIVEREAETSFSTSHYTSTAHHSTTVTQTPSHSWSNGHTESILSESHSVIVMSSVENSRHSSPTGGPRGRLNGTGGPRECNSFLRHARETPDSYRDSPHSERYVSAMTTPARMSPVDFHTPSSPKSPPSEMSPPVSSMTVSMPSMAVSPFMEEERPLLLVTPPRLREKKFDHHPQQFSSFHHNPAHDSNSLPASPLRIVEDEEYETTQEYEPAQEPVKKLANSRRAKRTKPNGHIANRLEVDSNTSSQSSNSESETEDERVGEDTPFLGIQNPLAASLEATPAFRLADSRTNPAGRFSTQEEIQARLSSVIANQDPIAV
Sequence of Torsin-1A-interacting protein 2 (Homo sapiens) (Q8NFQ8 whole entry, looked up): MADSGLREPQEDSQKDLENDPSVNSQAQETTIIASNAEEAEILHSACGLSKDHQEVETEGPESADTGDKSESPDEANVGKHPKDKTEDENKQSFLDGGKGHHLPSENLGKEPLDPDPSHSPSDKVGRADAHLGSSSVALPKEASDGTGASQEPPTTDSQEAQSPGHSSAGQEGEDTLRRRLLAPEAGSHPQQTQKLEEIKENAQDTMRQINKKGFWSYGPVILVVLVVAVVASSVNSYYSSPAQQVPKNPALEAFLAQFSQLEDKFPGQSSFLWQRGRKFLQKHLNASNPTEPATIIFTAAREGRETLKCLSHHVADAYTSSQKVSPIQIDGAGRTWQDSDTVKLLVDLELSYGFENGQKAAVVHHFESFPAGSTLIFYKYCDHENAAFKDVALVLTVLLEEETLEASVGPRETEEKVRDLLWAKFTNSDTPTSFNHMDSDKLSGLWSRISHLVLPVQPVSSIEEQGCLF
Sequence of Neurogenic locus notch homolog protein 2 (Homo sapiens) (Q04721 whole entry, looked up, canonical isoform): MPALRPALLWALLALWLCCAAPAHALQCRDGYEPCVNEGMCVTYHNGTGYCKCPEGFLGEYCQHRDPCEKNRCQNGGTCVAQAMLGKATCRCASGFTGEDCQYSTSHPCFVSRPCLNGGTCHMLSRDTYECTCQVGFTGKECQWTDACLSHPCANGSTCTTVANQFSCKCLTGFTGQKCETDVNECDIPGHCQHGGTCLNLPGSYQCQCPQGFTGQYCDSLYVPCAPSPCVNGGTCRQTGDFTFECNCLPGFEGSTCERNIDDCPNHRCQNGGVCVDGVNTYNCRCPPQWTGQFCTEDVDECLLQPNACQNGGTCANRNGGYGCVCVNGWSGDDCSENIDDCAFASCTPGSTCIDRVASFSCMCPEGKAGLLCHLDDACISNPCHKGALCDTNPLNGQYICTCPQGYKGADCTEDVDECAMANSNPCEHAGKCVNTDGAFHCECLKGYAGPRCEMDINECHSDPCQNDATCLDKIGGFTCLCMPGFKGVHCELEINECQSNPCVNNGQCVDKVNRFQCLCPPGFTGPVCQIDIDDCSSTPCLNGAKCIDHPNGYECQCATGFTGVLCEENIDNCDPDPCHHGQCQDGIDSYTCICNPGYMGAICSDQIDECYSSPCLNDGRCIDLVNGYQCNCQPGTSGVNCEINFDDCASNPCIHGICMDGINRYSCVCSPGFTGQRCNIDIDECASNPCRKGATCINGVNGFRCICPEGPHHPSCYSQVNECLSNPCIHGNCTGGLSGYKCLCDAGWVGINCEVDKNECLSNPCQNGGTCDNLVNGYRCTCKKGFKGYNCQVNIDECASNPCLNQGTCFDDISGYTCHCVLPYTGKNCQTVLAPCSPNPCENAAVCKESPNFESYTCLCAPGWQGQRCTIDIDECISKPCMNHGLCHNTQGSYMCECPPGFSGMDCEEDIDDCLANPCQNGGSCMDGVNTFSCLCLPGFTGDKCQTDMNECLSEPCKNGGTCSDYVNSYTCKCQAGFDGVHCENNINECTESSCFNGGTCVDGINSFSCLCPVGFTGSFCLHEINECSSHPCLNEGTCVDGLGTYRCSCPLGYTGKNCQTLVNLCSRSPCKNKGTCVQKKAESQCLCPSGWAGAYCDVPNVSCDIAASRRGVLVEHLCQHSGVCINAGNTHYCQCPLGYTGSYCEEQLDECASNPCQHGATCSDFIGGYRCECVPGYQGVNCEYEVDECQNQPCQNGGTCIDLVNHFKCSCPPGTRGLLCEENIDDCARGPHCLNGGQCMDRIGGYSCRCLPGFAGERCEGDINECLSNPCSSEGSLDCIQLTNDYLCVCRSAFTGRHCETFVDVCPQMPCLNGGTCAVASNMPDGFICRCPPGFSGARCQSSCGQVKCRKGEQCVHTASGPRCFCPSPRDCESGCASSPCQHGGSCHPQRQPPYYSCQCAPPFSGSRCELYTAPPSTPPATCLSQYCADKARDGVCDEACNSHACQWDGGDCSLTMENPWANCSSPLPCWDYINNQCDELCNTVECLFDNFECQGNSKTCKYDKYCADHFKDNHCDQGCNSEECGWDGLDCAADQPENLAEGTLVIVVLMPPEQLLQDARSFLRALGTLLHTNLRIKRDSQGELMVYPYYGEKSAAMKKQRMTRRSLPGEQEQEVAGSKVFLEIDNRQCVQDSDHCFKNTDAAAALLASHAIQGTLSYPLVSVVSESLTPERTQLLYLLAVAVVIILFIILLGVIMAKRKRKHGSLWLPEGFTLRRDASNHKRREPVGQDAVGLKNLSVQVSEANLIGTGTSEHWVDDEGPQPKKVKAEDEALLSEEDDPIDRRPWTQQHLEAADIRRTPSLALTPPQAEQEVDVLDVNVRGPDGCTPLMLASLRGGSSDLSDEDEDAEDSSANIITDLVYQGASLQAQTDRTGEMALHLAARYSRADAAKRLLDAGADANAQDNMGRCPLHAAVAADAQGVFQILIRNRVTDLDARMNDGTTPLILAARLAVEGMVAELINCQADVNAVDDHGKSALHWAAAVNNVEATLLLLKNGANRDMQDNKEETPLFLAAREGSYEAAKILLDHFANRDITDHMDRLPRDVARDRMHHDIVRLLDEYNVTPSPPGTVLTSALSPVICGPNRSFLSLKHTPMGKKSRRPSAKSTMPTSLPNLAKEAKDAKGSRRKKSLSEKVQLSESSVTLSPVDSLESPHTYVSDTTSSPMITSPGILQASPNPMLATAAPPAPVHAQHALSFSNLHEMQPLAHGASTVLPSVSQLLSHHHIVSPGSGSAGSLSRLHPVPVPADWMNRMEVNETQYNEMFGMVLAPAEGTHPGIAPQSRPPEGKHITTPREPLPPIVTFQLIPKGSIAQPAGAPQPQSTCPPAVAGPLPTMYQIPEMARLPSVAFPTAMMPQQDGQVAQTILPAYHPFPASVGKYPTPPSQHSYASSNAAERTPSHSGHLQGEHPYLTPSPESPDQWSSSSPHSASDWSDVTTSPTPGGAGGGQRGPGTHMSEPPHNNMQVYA

Compound	composite z-score [1]	composite z-score [2]	composite z-score [3]	composite z-score [4]	composite z-score [5]	composite z-score [6]	composite z-score [7]	z-score [8]	composite z-score [9]	composite z-score [10]	composite z-score [11]	z-score [12]	z-score [13]	z-score [14]	composite z-score [15]	z-score [16]	composite z-score [17]	composite z-score [18]	composite z-score [19]	composite z-score [20]
CCOC(=O)C1=CC[C@@H](c2ccccc2C(F)(F)F)N(S(=O)(=O)c2ccc(C)cc2)[C@H]1c1ccc(C#N)cc1	-0.0042	0.0813	0.0625	0.692	1.36	0.988	1.25	0.852 (inactive)	1.11	-0.0024	0.884	-0.242 (inactive)	1.2 (inactive)	3.51 (inactive)	2.56	-0.156 (inactive)	-0.0099	0.292	1.03	-0.0061
C=C(CCCC)/C(=C/C[C@@H](OC(=O)c1ccncc1)c1ccccc1OCCO)c1cnc2ccccc2c1	-0.5	0.517	0.165	1.17	1.33	0.611	1.04	-1.53 (inactive)	0.574	0.469	1.55	-0.868 (inactive)	-1.2 (inactive)	1.65 (inactive)	1.26	0.514 (inactive)	-0.127	1.9	1.05	-0.0028
O=C1N(Cc2ccccc2)Cc2ccccc2[C@@H]2OC(c3ccc(OCCCO)cc3)=N[C@]12CCS(=O)(=O)c1ccccc1	0.184	-0.0546	0.0247	0.379	1.28	1.48	1.32	-3.35 (inactive)	0.297	-0.171	1.57	1.01 (inactive)	1.41 (inactive)	14.9 (active)	2.96	0.0267 (inactive)	0.228	0.49	0.763	0.209
COCCOC(=O)N1C(=O)[C@@]2(c3cc(C#CCNC(N)=O)ccc31)[C@H](C(=O)N1CCc3cc(OC)c(OC)cc3C1)[C@H]1C(=O)O[C@H](c3ccccc3)[C@H](c3ccccc3)N1[C@@H]2c1ccccc1OCCO	-0.178	1.05	-0.0908	0.371	0.749	0.202	0.869	-0.902 (inactive)	0.31	-0.191	1.37	-0.959 (inactive)	0.319 (inactive)	3.2 (inactive)	2.14	1.16 (inactive)	0.0253	1.36	1.11	-0.0734
O=C(NCC(F)(F)F)[C@@H]1c2ccccc2C(=O)N(Cc2ccc(OC(F)(F)F)cc2)[C@H]1c1ccc(CO)cc1	-0.0966	0.661	-0.0595	0.41	0.8	1.33	1.1	-1.76 (inactive)	0.208	-0.25	1.53	-0.54 (inactive)	-0.046 (inactive)	-1.1 (inactive)	1.81	0.583 (inactive)	-0.143	0.575	0.0891	-0.0978
COC(=O)[C@@]1(Cc2ccc(OC)cc2)[C@H]2c3cc(C(=O)N(C)C)n(Cc4ccc(Cl)c(C(F)(F)F)c4)c3C[C@H]2CN1C(=O)c1ccccc1	1.33	0.218	0.262	0.473	1.47	1.39	1.03	0.282 (inactive)	1.73	1.71	0.295	1.01 (inactive)	1.38 (inactive)	2.98 (inactive)	3.06	-0.397 (inactive)	0.539	-0.0329	1.02	0.35
C=CCC(OC(C)=O)[C@@H]1[C@@H](N(Cc2cccc3ccccc23)C(=O)c2cccc3ccccc23)c2cc(OCCCO)ccc2N1C(=O)c1ccc(-c2ccccc2)cc1 (stereo not given in full)	-0.0699	0.103	-0.105	0.0552	-0.603	0.523	-0.825	-1.66 (inactive)	0.234	0.607	0.159	-0.551 (inactive)	0.169 (inactive)	-0.725 (inactive)	0.465	-0.61 (inactive)	-0.027	0.163	-0.287	-0.0104
CCCCCCc1nc(-c2cc(C)c(OC)c(C)c2)c(C)c2c1[Si](C(C)C)(C(C)C)OC2	-0.0656	0.0489	-0.093	-0.0949	0.0241	-0.391	-0.453	0.785 (inactive)	0.021	-0.116	-0.92	0.0333 (inactive)	-0.922 (inactive)	0.276 (inactive)	-0.407	0.352 (inactive)	-0.0915	0.058	-0.127	-0.171
C=CCC(OC(C)=O)[C@@H]1[C@@H](N(Cc2cccc3ccccc23)C(=O)Cc2ccc(F)cc2)c2cc(OCCCO)ccc2N1C(=O)c1ccc2ccccc2n1 (stereo not given in full)	0.258	-0.0938	0.0631	0.0908	0.179	0.0429	-0.429	-1.11 (inactive)	0.382	0.347	-0.293	-0.145 (inactive)	0.732 (inactive)	-0.342 (inactive)	0.511	0.265 (inactive)	0.15	-0.283	0.104	-0.0897
